# Source: the OligoGym collection
# Molecular target: KIR2DL5B
# Assay: pooled miR-30 sensor sort-seq; sequence = guide strand
# Settings: shRNA
# Also: reference of the scale not given here.
row,Sequence,sensor-assay potency score (higher = more potent)
1,TTGTACAGACTGAAGATGGTAA,-0.188
2,TACATGTCAAATGAGCTCCTGG,-0.149
3,TTTGTCTGTGTGAAAACGCAGT,-0.271
4,TTCTTTTTGTTGGAGCAGCAGC,-0.965

# Molecular target: KLC3
# Assay: as above
# Settings: shRNA
row,Sequence,sensor-assay potency score (higher = more potent)
1,TTCTGTTTCAGGTAGGCTGAGG,-0.432
2,TTGGAGAGTGAGCTGCTGCGGC,-0.586
3,TTCTTTGTACAGCTCTTCCGCT,-0.475
4,TTTCTTTGTACAGCTCTTCCGC,-0.28
5,TTGTACTTGTTCTGGTCCCGGT,-0.388
6,ATCTTGGAGAGTGAGCTGCTGC,-1.26
7,TTGAGTGACATGGCTCTCTTCA,-0.297
8,TCTTTGTACAGCTCTTCCGCTT,-0.542
9,TTGATACTTGTTCTGTTTCAGG,-0.751
10,TTCTTTGTACTTGTTCTGGTCC,-0.164
11,TTTGTACTTGTTCTGGTCCCGG,-0.559
12,TTGTACAGCTCTTCCGCTTGTT,0.24

# Molecular target: KLF14
# Assay: as above
# Settings: shRNA
row,Sequence,sensor-assay potency score (higher = more potent)
1,TTCTTGTCGCAGTCGAGCCAGT,-1.02
2,TCGCAGTCGAGCCAGTCGCAGG,-1.84
3,TATCTGGATGATAGGTTGGGTG,-1.33
4,ATATCTGGATGATAGGTTGGGT,-0.162
5,TAAACTTCTTGTCGCAGTCGAG,-0.734
6,TTGTAATAGGCTTTGGTGCAGC,-0.333
7,ATAGGCTTTGGTGCAGCCCGGG,-0.764
8,TAGGCTTTGGTGCAGCCCGGGA,-1.12
9,AAACTTCTTGTCGCAGTCGAGC,-1.65
10,TACTCGATCATATCTGGATGAT,-0.368
11,TTGGTCAGGTGGTCGCTCCGGG,-0.324
12,TTGAGGTGCGACGACTTGTAAT,-1.63

# Molecular target: KLF15
# Assay: as above
# Settings: shRNA
row,Sequence,sensor-assay potency score (higher = more potent)
1,TTAAATTTCAAATTTACACAAA,-0.919
2,TATATTTTTATGAAGGACCAAA,-0.999
3,TTTGGTGTACATCTTGCTGCAG,0.126
4,TCTCGCACACAGGACACTGGTA,-0.647
5,TGGATCTGCAGCAACACTGGGA,-0.384
6,TAAACCTGTCAAAACAAGCTAG,-0.421
7,TAACATTGCCATGTCCCTCTGG,0.313
8,TAGCACTAAAGTTCTGGCCTTG,-0.309
9,AAACTCTTCAATCTCCTCCAGG,-0.475
10,TATCTAGTTCTCTCACACCCAG,-0.809
11,TATTTTATGTGGATGGACCTAT,0.313
12,TTGGTGTACATCTTGCTGCAGC,-0.584
